Assay results as given in the supplement of paper PMC9950053.
Structures can show the parent of a compound that is named as a salt.

system: Danio rerio larvae (5 dpf); assay: startle (activity period 16 minus period 15, 20-s interval sound) minus DMSO control (percentage points); higher = stronger startle response than DMSO larvae; conditions: 10 µM; exposure time: 3 h pre-incubation + 3 h imaging
Protocol: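 Wild-type 5 dpf zebrafish larvae (n=48 per drug, 96-well plates, 28.5 °C) were exposed to Tocris FDA-approved library compounds at 10 µM (0.1% DMSO) for 3 h before and 3 h during imaging. Images were taken every 6 s during visual and acoustic stimuli, and larvae were tracked with Z-LaP Tracker. Each measure is the treated-group mean minus the DMSO control mean (n=844), in percentage points. This mapping covers compounds with 5-character plate codes.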

| SMILES | startle |
| --- | --- |
| C[C@H]1O[C@H](O[C@H]2[C@H](O)[C@@H](O)[C@@H](O[C@H]3[C@H](O)[C@@H](O)C(O)O[C@@H]3CO)O[C@@H]2CO)[C@H](O)[C@@H](O)[C@@H]1N[C@H]1C=C(CO)[C@@H](O)[C@H](O)[C@H]1O (some centres not stated) [Acarbose] | -7.07 |
| CCCc1nn(C)c2c(=O)[nH]c(-c3cc(S(=O)(=O)N4CCN(C)CC4)ccc3OCC)nc12 [Sildenafil citrate] | -1.15 |
| OCc1cc(C(O)CNCCCCCCOCCCCc2ccccc2)ccc1O (configuration not stated) [Salmeterol xinafoate] | -4.63 |
| CCc1nc(N)nc(N)c1-c1ccc(Cl)cc1 [Pyrimethamine] | 1.66 |
| CC(C)OC(=O)C(C)(C)Oc1ccc(C(=O)c2ccc(Cl)cc2)cc1 [Fenofibrate] | -5.75 |
| N#C[C@@H]1C[C@@H]2C[C@@H]2N1C(=O)[C@@H](N)C12CC3CC(CC(O)(C3)C1)C2 [Saxagliptin hydrochloride] | 4.83 |
| COc1ccccc1OCC(O)CN1CCN(CC(=O)Nc2c(C)cccc2C)CC1 (configuration not stated) [Ranolazine dihydrochloride] | 2.16 |
| O=C1CCc2ccc(OCCCCN3CCN(c4cccc(Cl)c4Cl)CC3)cc2N1 [Aripiprazole] | -3.31 |
| CN(C)CCc1c[nH]c2ccc(C[C@H]3COC(=O)N3)cc12 [Zolmitriptan] | 2.75 |
| C#CCN[C@@H]1CCc2ccccc21 [Rasagiline mesylate] | 3.19 |
| NS(=O)(=O)c1cc2c(cc1Cl)NC(C1CC3C=CC1C3)NS2(=O)=O (configuration not stated) [Cyclothiazide] | 1.22 |
| COc1ccccc1Oc1c(NS(=O)(=O)c2ccc(C(C)(C)C)cc2)nc(-c2ncccn2)nc1OCCO [Bosentan] | 7.41 |
| CNC(=O)c1cc(Oc2ccc(NC(=O)Nc3ccc(Cl)c(C(F)(F)F)c3)cc2)ccn1 [Sorafenib] | -3.34 |
| CN[C@H]1CC[C@@H](c2ccc(Cl)c(Cl)c2)c2ccccc21 [Sertraline hydrochloride] | 2.62 |
| Clc1ccc2nsnc2c1NC1=NCCN1 [Tizanidine hydrochloride] | -2.98 |
| CC(=O)Oc1cc2c(s1)CCN(C(C(=O)C1CC1)c1ccccc1F)C2 (configuration not stated) [Prasugrel] | -11.4 |
| COc1cc([C@@H]2c3cc4c(cc3[C@@H](O[C@@H]3O[C@@H]5CO[C@@H](C)O[C@H]5[C@H](O)[C@H]3O)[C@H]3COC(=O)[C@H]23)OCO4)cc(OC)c1O [Etoposide] | -0.943 |
| OCCN1C[C@H](O)[C@@H](O)[C@H](O)[C@H]1CO [Miglitol] | -0.148 |
| Cc1cc2c(s1)Nc1ccccc1N=C2N1CCN(C)CC1 [Olanzapine] | 2.27 |

| SMILES | startle |
| --- | --- |
| COc1cc(N)c(Cl)cc1C(=O)NC1CCN(CCCOc2ccc(F)cc2)CC1OC (configuration not stated) [Cisapride] | -1.14 |
| CN(C)C(=N)NC(=N)N [Metformin hydrochloride] | -2.04 |
| CNCc1ccc(-c2[nH]c3cc(F)cc4c3c2CCNC4=O)cc1 [Rucaparib camsylate] | -4.48 |
| CCCC1O[C@@H]2C[C@H]3[C@@H]4CCC5=CC(=O)C=C[C@]5(C)[C@H]4[C@@H](O)C[C@]3(C)[C@]2(C(=O)CO)O1 (some centres not stated) [Budesonide] | -5.13 |
| CC(C)(C(=O)O)c1ccc(C(O)CCCN2CCC(C(O)(c3ccccc3)c3ccccc3)CC2)cc1 (configuration not stated) [Fexofenadine hydrochloride] | 3.14 |
| CC(C)COCC(CN(Cc1ccccc1)c1ccccc1)N1CCCC1 (configuration not stated) [Bepridil hydrochloride] | -3.27 |
| O=C(O)C[C@H](O)C[C@H](O)/C=C/c1c(C2CC2)nc2ccccc2c1-c1ccc(F)cc1 [Pitavastatin calcium] | 2.76 |
| CC[C@H]1OC(=O)[C@H](C)[C@@H](O[C@H]2C[C@@](C)(OC)[C@@H](O)[C@H](C)O2)[C@H](C)[C@@H](O[C@@H]2O[C@H](C)C[C@H](N(C)C)[C@H]2O)[C@](C)(O)C[C@@H](C)CN(C)[C@H](C)[C@@H](O)[C@]1(C)O [Azithromycin] | 2.55 |
| COCCc1ccc(OCC(O)CNC(C)C)cc1 (configuration not stated) [Metoprolol tartrate] | 4.47 |
| CC(=O)Nc1ccc(O)cc1 [Acetaminophen] | 0.242 |
| CCCCCCCN(CC)CCCC(O)c1ccc(NS(C)(=O)=O)cc1 (configuration not stated) [Ibutilide hemifumarate] | -4.59 |
| COc1cc2nccc(Oc3ccc(NC(=O)C4(C(=O)Nc5ccc(F)cc5)CC4)cc3)c2cc1OC | -3.85 |
| NC(=O)OCC(COC(N)=O)c1ccccc1 [Felbamate] | 1.44 |
| CNS(=O)(=O)Cc1ccc2[nH]cc(CCN(C)C)c2c1 [Sumatriptan succinate] | 2.1 |
| OC(c1cc(C(F)(F)F)nc2c(C(F)(F)F)cccc12)C1CCCCN1 (configuration not stated) [Mefloquine hydrochloride] | -13.1 |
| N#Cc1ccc2[nH]cc(CCCCN3CCN(c4ccc5oc(C(N)=O)cc5c4)CC3)c2c1 [Vilazodone hydrochloride] | -7.54 |
| O=c1n(CCCN2CCN(c3cccc(Cl)c3)CC2)nc2ccccn12 [Trazodone hydrochloride] | 3.18 |
| C[C@@H]1C[C@H]2[C@@H]3CCC4=CC(=O)C=C[C@]4(C)[C@@]3(F)[C@@H](O)C[C@]2(C)[C@@]1(O)C(=O)CO [Dexamethasone] | -0.0968 |
